Compound activity from PubChem BioAssay.
Not all results are given here.
aSyn 5UTR act: Activators via SNCA 5'UTR binding, MLPCN; AID 1814, 2009; alpha-synuclein 5'UTR reporter, activators screen; activity score, % (tested at 7.5 µM), hits read low; 7.1% of 300,000 active; in the data active means activity score below about -60%
Numbers stand for hits.

Screening Cc1cccc2sc(NC(=O)c3ccc(OCC4CCCO4)cc3)nc12 (stereo not drawn) returned aSyn 5UTR act -144.
CCc1ccc(-c2nc(C(N)=O)c3[nH]c(=O)n(-c4ccccc4OC)c3n2)cc1 was read as aSyn 5UTR act inactive.
Screening O=C(CN1CCCCC1)Nc1nc(-c2ccc(Cl)cc2)cs1 returned aSyn 5UTR act -74.
For Cc1nn(-c2ccccc2)c(Cl)c1/C=N/NC(=O)c1ccnn1C the results were aSyn 5UTR act -108.
For O=C(Nc1ccn(Cc2ccc(Cl)cc2)n1)c1ccccc1 the results were aSyn 5UTR act -149.
